According to the supplement of paper PMC10849652:
About 7,900 targets were measured; listed, in parts, are those with a hit and a random draw of the rest. About 0.6% of all pairs of compound and target were hits. Values without a mark were called inactive.

Tests used:
Experiment in all cases: log2 fold change, soluble protein after heating vs DMSO (PISA); higher = thermal stabilisation; K562 cells, 10 uM, 30 min; active = over 0.2 and 3.5 SD of the protein, either way, in both replicates (recomputed)
IRAK-1-4 Inhibitor I = compound: C1COCCN1CCN2C3=CC=CC=C3N=C2NC(=O)C4=CC(=CC=C4)[N+](=O)[O-] [IRAK-1-4 Inhibitor I]
In short: (§1)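 Soluble protein was quantified by TMTpro 16plex LC-MS/MS after channel sums were equalised. It was obtained as the supernatant after 21,000xg for 90 min from pooled aliquots of K562 cells (2×10^6 cells/mL, 10 μM compound, 30 min) heated for 3 min across 48°C-58°C and extracted in PBS with 0.5% NP-40 at 4°C. Thermal stability values are relative to control samples and come from duplicates. They are given as log2 fold changes.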

ibrutinib = compound: C=CC(=O)N1CCC[C@@H](n2nc(-c3ccc(Oc4ccccc4)cc3)c3c(N)ncnc32)C1 [ibrutinib]
In short: as §1

[1] = compound: CC(=O)c1cnc2ccc(-c3cc(Cl)c(O)c(Cl)c3)nc2c1N[C@H]1CC[C@H](CN(C)C)CC1
In short: as §1

ralimetinib = compound: CC(C)(C)Cn1c(N)nc2ccc(-c3[nH]c(C(C)(C)C)nc3-c3ccc(F)cc3)nc21 [ralimetinib]
In short: as §1

[2] = compound: CC(C)(O)CC(=O)NCCn1ccc2ncnc(Nc3ccc(Oc4cccc(C(F)(F)F)c4)c(Cl)c3)c21
In short: as §1

[3] = compound: CC(C)C1=C2N=C(C=C(N2N=C1)NCC3=CC=CC=C3)NCCCCCCN
In short: as §1

[4] = compound: CC(C)C[C@@H](C=O)NC(=O)[C@H](CC(C)C)NC(=O)[C@H](CC(C)C)NC(=O)OCc1ccccc1
In short: as §1

pinometostat = compound: CC(C)N(C[C@H]1O[C@@H](n2cnc3c(N)ncnc32)[C@H](O)[C@@H]1O)[C@H]1C[C@@H](CCc2nc3cc(C(C)(C)C)ccc3[nH]2)C1 [pinometostat]
In short: as §1

[5] = compound: CC1=C(C(CC(=O)N1)C2=CC=C(C=C2)C(F)(F)F)C(=O)NC3=C(C=C4C(=C3)C=NN4)F
In short: as §1

[6] = compound: CC1=C(C2=C(C=C1)C(=O)C3=CC=CC=C3N2CCCN)C
In short: as §1

[7] = compound: CC1=C(C=C(C=C1)NC(=O)C2=CC(=CC=C2)C(C)(C)C#N)NC3=CC4=C(C=C3)N=CN(C4=O)C
In short: as §1

[8] = compound: CC1=C(C=C(C=C1)NC(=O)C2=CC(=CC=C2)N(C)C)NC(=O)C3=CC=C(C=C3)O
In short: as §1

[9] = compound: CC1=CC=C(C=C1)SC2=C3C=C(SC3=CN=C2)C(=O)N
In short: as §1

[10] = compound: CC1=NC(=CC=C1)C2=C(N=C(N2)C(C)(C)C)C3=CC4=NC=CN=C4C=C3
In short: as §1

Nexturastat A = compound: CCCCN(Cc1ccc(C(=O)NO)cc1)C(=O)Nc1ccccc1 [Nexturastat A]
In short: as §1

vemurafenib = compound: CCCS(=O)(=O)Nc1ccc(F)c(C(=O)c2c[nH]c3ncc(-c4ccc(Cl)cc4)cc23)c1F [vemurafenib]
In short: as §1

[11] = compound: CCCS(=O)(=O)Nc1ccc(F)c(C(=O)c2c[nH]c3ncc(Cl)cc23)c1F
In short: as §1

[12] = compound: CCCc1cc(C)[nH]c(=O)c1CNC(=O)c1cc(-c2ccnc(N3CCN(C)CC3)c2)cc2c1cnn2C(C)C
In short: as §1

givinostat = compound: CCN(CC)Cc1ccc2cc(COC(=O)Nc3ccc(C(=O)NO)cc3)ccc2c1 [givinostat]
In short: as §1

barasertib = compound: CCN(CCCOc1ccc2c(Nc3cc(CC(=O)Nc4cccc(F)c4)[nH]n3)ncnc2c1)CCOP(=O)(O)O [barasertib]
In short: as §1

Chain of UniProt Q9H6V9 (Q9H6V9 whole entry, looked up): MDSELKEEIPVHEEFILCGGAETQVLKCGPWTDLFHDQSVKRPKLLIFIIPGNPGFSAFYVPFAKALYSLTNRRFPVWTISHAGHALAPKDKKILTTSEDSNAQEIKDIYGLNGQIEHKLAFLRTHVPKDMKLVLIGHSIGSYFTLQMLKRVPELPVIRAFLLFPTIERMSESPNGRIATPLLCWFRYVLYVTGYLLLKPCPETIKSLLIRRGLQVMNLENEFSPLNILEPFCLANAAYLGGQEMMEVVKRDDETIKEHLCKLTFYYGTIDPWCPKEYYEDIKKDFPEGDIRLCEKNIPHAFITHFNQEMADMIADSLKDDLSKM
Chain of UniProt P11717 (P11717 whole entry, looked up): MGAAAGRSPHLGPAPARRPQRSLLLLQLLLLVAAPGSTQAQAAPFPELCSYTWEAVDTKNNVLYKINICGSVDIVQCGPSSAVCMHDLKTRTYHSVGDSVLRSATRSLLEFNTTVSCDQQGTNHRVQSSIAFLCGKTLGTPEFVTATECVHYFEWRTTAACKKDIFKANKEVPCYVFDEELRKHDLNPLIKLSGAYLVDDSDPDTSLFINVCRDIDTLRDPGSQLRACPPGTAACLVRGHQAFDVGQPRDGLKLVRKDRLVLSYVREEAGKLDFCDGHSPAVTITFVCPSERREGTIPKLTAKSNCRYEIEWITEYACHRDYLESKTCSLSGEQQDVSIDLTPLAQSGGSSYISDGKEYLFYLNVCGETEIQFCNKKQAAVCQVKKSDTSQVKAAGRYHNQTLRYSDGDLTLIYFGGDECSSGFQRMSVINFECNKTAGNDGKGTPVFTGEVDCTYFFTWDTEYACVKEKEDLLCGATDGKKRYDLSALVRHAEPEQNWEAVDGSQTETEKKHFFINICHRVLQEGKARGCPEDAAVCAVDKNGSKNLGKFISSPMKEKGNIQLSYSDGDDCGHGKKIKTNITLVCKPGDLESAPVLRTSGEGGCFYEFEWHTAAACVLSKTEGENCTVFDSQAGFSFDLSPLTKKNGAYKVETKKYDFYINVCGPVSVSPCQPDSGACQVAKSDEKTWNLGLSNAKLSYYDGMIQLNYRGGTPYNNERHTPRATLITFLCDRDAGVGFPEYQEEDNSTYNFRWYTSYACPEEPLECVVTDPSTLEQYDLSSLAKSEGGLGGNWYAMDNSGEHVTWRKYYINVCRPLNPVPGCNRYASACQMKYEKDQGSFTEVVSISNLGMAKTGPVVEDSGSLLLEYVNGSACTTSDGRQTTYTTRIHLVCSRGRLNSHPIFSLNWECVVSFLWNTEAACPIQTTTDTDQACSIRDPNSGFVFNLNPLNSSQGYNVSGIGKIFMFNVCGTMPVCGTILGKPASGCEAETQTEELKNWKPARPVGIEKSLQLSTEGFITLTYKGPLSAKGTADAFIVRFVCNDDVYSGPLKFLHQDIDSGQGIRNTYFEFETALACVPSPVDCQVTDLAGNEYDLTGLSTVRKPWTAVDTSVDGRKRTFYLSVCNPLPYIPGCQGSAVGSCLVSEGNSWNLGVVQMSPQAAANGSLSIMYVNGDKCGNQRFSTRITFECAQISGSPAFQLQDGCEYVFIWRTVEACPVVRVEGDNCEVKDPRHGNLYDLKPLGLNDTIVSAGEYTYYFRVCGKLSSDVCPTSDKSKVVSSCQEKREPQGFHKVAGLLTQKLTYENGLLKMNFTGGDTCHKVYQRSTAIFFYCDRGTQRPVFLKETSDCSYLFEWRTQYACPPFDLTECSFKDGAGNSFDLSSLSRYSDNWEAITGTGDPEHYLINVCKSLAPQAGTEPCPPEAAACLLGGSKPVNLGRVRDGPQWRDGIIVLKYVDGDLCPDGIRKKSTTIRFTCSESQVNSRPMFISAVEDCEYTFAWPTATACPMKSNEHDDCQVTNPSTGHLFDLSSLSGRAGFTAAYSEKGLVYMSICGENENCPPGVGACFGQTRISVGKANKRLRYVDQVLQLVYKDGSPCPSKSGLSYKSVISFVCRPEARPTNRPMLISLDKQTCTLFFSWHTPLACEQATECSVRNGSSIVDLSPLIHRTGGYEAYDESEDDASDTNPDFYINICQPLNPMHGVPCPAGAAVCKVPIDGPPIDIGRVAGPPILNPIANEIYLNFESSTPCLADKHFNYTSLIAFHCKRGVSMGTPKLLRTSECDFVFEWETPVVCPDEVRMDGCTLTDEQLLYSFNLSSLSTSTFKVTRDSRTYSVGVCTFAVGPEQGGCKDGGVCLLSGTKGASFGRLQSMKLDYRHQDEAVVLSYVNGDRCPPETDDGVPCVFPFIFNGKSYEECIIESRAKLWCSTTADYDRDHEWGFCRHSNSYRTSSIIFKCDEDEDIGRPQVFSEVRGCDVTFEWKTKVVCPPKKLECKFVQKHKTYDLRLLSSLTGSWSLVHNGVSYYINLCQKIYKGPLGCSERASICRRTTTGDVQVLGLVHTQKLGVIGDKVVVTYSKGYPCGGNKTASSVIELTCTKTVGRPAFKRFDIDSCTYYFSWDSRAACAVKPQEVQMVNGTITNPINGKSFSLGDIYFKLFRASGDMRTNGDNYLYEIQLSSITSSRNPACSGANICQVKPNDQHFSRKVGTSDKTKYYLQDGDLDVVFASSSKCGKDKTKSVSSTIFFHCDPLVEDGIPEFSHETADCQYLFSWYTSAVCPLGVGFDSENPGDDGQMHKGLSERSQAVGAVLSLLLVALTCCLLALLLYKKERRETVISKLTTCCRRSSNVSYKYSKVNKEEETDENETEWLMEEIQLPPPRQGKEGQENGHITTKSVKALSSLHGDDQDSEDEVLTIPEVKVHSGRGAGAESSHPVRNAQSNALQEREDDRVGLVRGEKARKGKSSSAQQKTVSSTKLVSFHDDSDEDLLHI
Chain of UniProt O94829 (O94829 whole entry, looked up): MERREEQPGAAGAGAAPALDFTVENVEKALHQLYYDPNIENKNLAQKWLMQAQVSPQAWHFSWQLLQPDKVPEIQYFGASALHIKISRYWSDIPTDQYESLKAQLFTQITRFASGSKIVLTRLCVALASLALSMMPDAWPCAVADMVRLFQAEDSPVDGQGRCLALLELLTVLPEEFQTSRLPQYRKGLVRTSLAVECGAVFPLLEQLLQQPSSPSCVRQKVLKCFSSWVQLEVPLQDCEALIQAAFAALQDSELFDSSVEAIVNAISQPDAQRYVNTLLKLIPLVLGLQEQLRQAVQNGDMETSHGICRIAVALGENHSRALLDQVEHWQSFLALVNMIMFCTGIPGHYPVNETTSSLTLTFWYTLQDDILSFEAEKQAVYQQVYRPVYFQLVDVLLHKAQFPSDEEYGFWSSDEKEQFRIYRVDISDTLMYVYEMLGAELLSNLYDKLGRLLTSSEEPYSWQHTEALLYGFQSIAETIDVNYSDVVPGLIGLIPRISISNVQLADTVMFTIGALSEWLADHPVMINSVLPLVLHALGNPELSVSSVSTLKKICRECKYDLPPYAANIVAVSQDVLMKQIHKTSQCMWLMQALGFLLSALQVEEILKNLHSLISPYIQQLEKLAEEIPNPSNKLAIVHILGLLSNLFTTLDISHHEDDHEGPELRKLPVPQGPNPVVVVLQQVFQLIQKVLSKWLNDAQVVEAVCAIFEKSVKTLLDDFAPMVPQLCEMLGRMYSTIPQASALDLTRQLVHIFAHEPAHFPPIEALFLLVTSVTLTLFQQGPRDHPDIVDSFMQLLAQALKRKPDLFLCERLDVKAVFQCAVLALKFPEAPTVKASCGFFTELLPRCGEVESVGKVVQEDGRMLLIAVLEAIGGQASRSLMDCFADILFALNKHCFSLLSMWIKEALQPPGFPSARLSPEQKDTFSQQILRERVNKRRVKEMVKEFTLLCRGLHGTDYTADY
Chain of UniProt Q13123 (Q13123 whole entry, looked up): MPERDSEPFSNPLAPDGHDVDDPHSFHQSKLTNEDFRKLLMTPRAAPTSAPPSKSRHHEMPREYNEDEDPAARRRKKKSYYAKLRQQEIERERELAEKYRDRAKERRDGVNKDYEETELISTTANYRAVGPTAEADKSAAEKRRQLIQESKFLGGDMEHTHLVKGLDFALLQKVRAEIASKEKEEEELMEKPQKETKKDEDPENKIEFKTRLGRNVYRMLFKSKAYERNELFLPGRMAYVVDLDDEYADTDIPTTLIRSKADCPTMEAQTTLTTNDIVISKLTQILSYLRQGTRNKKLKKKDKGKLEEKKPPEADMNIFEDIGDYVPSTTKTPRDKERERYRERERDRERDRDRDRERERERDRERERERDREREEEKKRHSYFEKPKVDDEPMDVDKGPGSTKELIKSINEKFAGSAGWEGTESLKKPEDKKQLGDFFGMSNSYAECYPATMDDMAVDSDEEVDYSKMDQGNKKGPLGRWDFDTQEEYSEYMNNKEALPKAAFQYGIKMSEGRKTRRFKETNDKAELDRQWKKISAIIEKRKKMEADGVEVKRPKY
Chain of UniProt Q16891 (Q16891 whole entry, looked up): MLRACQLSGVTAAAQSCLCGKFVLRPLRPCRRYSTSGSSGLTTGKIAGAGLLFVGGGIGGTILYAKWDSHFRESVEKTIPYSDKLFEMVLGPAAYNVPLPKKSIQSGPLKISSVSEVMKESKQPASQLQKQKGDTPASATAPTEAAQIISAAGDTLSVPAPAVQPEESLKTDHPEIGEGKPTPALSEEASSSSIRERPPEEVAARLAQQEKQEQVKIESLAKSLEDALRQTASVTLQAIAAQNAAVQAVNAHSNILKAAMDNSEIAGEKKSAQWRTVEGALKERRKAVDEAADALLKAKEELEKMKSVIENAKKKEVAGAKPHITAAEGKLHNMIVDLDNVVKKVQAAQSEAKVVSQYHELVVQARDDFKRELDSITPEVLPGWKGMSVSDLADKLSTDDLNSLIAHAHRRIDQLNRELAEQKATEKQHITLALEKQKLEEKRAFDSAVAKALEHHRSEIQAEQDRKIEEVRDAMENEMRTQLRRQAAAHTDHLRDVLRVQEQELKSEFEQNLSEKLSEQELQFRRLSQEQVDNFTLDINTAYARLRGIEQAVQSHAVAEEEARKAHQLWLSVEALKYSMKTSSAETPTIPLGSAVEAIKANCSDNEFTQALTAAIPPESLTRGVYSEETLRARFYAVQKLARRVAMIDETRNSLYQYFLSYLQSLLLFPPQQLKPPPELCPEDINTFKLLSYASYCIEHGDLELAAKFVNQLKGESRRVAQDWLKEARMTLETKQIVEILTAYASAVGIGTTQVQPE

Target	log2 fold change (IRAK-1-4 Inhibitor I)	log2 fold change (ibrutinib)	log2 fold change [1]	log2 fold change (ralimetinib)	log2 fold change [2]	log2 fold change [3]	log2 fold change [4]	log2 fold change (pinometostat)	log2 fold change [5]	log2 fold change [6]	log2 fold change [7]	log2 fold change [8]	log2 fold change [9]	log2 fold change [10]	log2 fold change (Nexturastat A)	log2 fold change (vemurafenib)	log2 fold change [11]	log2 fold change [12]	log2 fold change (givinostat)	log2 fold change (barasertib)
ILF2 (UniProt Q12905)	-0.095	0.027	0.155	0.131	0.082	0.318	-0.024	0.064	-0.014	0.204	0.036	-0.032	-0.031	-0.041	0.084	0.028	-0.042	0.032	-0.02	-0.119
LONP2 (UniProt Q86WA8)	-0.016	-0.023	-0.033	0.103	-0.135	0.004	-0.609 (active)	-0.008	-0.271	-0.009	0.173	-0.119	0.08	0.009	-0.083	0.128	-0.137	0.013	-0.05	-0.056
MAP4 (UniProt E7EVA0)	-0.058	-0.036	-0.022	0.088	0.013	-0.025	0.049	0.104	-0.046	0.027	0	0.008	-0.03	-0.061	0.161	-0.046	-0.002	0.024	0.091	0.061
IPO13 (UniProt O94829)	-0.005	-0.1	0.066	0.103	-0.226	-0.281 (active)	0.002	0.015	-0.026	-0.04	0.068	-0.013	-0.008	-0.027	-0.03	-0.01	0.047	0.009	-0.011	0.044
MAPK9 (UniProt P45984)	-0.002	-0.016	0.278 (active)	0.208	0.005	-0.037	-0.032	-0.032	-0.022	0	0	-0.011	-0.078	0.044	-0.057	-0.005	-0.07	0.034	0.038	-0.022
LRRFIP1 (UniProt Q32MZ4)	0.014	0.019	0.027	-0.003	0.063	0.084	0.011	0	0	-0.043	-0.024	0.003	-0.012	-0.01	0.005	-0.019	-0.027	-0.002	0.014	0.004
IWS1 (UniProt Q96ST2)	-0.026	-0.027	0.492 (active)	-0.04	-0.09	0.166	-0.04	0.014	-0.044	-0.301 (active)	-0.083	0.007	-0.015	-0.02	0.029	0.046	-0.003	-0.017	0.051	0.002
LDAH isoform 2 (UniProt Q9H6V9)	0.039	0.066	-0.039	0.077	0.464 (active)	-0.286 (active)	0.019	0	-0.053	0.073	-0.026	-0.008	0	-0.024	0.032	0.044	0.024	-0.04	0.059	0.031
KIF13A (UniProt Q9H1H9)	0.045	0.042	0.047	-0.015	0.025	-0.069	0.035	-0.008	-0.01	-0.044	-0.005	0.021	-0.005	-0.004	0.018	-0.045	0.04	-0.005	-0.021	-0.009
IMMT isoform 4 (UniProt Q16891)	0.037	-0.005	-0.015	-0.044	-0.035	-0.179	-0.013	-0.013	0.017	0.01	0.009	0.012	0.032	0.032	-0.027	-0.007	0.002	-0.045	-0.022	0.001
MEPCE (UniProt Q7L2J0)	0.088	0.023	0.166	0.108	0.026	-0.16	0	0.098	-0.026	-0.31 (active)	0.077	0.025	-0.014	-0.252	-0.057	0.062	0.083	0.05	-0.04	0.025
MFGE8 (UniProt Q08431)	-0.058	0.016	0.269	0.152	0.105	0	0.191	0.12	-0.008	-0.038	0.034	-0.027	-0.122	-0.061	0.161	-0.028	-0.124	0.019	-0.004	-0.057
MAPRE3 (UniProt Q9UPY8)	0.027	-0.044	-0.003	-0.142	-0.049	-0.079	-0.033	0.019	0.01	-0.029	0	-0.002	-0.021	0.074	-0.07	0.041	0.06	0.136	-0.037	0.027
IK (UniProt Q13123)	-0.139	-0.067	-0.06	-0.007	0.054	0.031	0.239	0.038	0.022	0.148	0.032	0.039	-0.035	-0.026	0.093	0.086	-0.002	0.036	0.021	0.047
IGF2R (UniProt P11717)	-0.002	0.013	0.016	-0.038	-0.007	-0.218 (active)	-0.009	0.005	0.029	-0.071	-0.039	-0.016	0.037	-0.004	0.014	-0.022	-0.007	-0.036	-0.018	0.002
ILF3 isoform 7 (UniProt Q12906)	-0.098	0.014	0.172	0.067	0.086	0.338	0.001	0.134	0.006	0.218	0.028	-0.068	-0.087	-0.036	0.146	-0.036	-0.1	0.102	-0.017	-0.125
